In PubChem BioAssay (Tox21) one finds Potency data, which are given here for 29 molecules.

Test [1] concerns the target Luciferin 4-monooxygenase (Photinus pyralis) (UniProt P08659). Put plainly: qHTS assay to identify small molecule inhibitors of firefly luciferase (AID 1224835). Note: nearly all actives have a fitted effect of over 25% in size. Note: potency is the fitted concentration of half-maximal effect. The method, boiled down: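 Inhibition of purified Photinus luciferase is measured by luminescence. Substrate levels (D-luciferin, ATP) sit at their KM values. Each compound is tested in a concentration series.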
(Quantitative high-throughput screening tests each substance at several concentrations.)

A short description of test [2]: qHTS assay to identify small molecule agonists of the constitutive androstane receptor (CAR) signaling pathway - cell viability counter screen (AID 1224836). Note: nearly all actives have a fitted effect of over 45% in size. Note: potency is the fitted concentration of half-maximal effect. The method, boiled down:
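Cells were seeded and incubated 4 hrs. Compounds were added across 15 concentrations together with PK11195 at 0.75 uM final. Plates were incubated 23 hrs at 37 C. CellTiter-Fluor was added and fluorescence measured.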

The nature of test [3]: qHTS assay to identify small molecule antagonists of the constitutive androstane receptor (CAR) signaling pathway - cell viability counter screen (AID 1224837). Note: nearly all actives have a fitted effect of over 45% in size. Note: potency is the fitted concentration of half-maximal effect. The method, boiled down: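 To flag cytotoxic false antagonists, HepG2 hCAR/CYP2B6-2.2kb cells were treated 23 hr with 15-concentration compound series and 50 nM CITCO at 37 C/5% CO2; CellTiter-Fluor fluorescence was the measured end point.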

In test [4] the target is Nuclear receptor subfamily 1 group I member 3 (Homo sapiens) (UniProt Q14994). Put plainly: qHTS assay to identify small molecule antagonists of the constitutive androstane receptor (CAR) signaling pathway (AID 1224838).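 Note: HepG2 cells stably expressing hCAR with CYP2B6 luciferase reporter stimulated by CITCO; nearly all actives have a fitted effect of over 40% in size.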 Note: potency is the fitted concentration of half-maximal effect. In outline: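 Human hepatoma HepG2 cells expressing hCAR and a CYP2B6 promoter (2.2 kb) luciferase construct; compound titration (15 points) with 50 nM CITCO final, 24 h at 37 C/5% CO2; luminescence via ONE-Glo after 30 min at room temperature.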

Test [5] shares this target. Put plainly: qHTS assay to identify small molecule agonists of the constitutive androstane receptor (CAR) signaling pathway (AID 1224839). Note: nearly all actives have a fitted effect of over 15% in size. Note: potency is the fitted concentration of half-maximal effect. In outline: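 Cells were plated and incubated 4 hrs, then dosed with compounds at 15 concentrations. PK11195 was added to 0.75 uM final. After 24 hrs at 37 C, luciferase luminescence was measured.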
A short description of test [6]: qHTS assay to identify small molecule antagonists of the estrogen related receptor signaling pathway with the pleiotropic PPARgamma coactivator (PGC) from Tox21 10K library - cell viability counter screen (AID 1224840; active = well fitted cell-killing curve with a large enough effect in the repeat runs, not every such curve was filed as active; note: nearly all actives have a fitted effect of over 40% in size; note: potency is the fitted concentration of half-maximal effect). In outline: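 Seeded PGC/ERR cells (2,000/well, 6 h, 37 C/5% CO2) get compound by pin tool; 17.5 h incubation at 37 C; CellTiter-Fluor added, 30 min, fluorescence measured.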

Test [7] can be described thus: qHTS assay to identify small molecule antagonists of the estrogen related receptor signaling pathway with the pleiotropic PPARgamma coactivator (PGC) from Tox21 10K library (AID 1224841; call rule not given here; note: actives are mostly falling curves and most rising ones were filed inactive; nearly all actives have a fitted effect of over 50% in size; note: potency is the fitted concentration of half-maximal effect). In outline: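 Test chemicals dissolved in DMSO were applied to pre-incubated (6 h) PGC/ERR cells at 2,000 cells/well for an 18 h, 37 C treatment; reporter luminescence was then read using One-Glo.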

The nature of test [8]: qHTS assay to identify small molecule agonists of the estrogen related receptor signaling pathway with the pleiotropic PPARgamma coactivator (PGC) from Tox21 10K library (AID 1224842). Note: nearly all actives have a fitted effect of over 15% in size. The method, boiled down:
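Luminescence from One-Glo (30 min, room temperature) measured after PGC/ERR cells had 18 h at 37 C with pinned compound (23 nL in DMSO). Cells had been seeded at 2,000 per well and pre-incubated 6 h.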

The nature of test [9]: qHTS assay to identify small molecule agonists of the hypoxia (HIF-1) signaling pathway - cell viability counter screen (AID 1224844; calls by dose curve; note: nearly all actives have a fitted effect of over 50% in size; note: potency is the fitted concentration of half-maximal effect). The method, boiled down: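 HRE-bla ME-180; 0.5% dFBS; cpd 17 h, 37C, 5% CO2; CellTiter-Glo lum., 30 min RT, post-FRET read, same wells.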
In test [10] the target is Thyrotropin receptor (Homo sapiens) (UniProt P16473). Put plainly: qHTS assay to identify small molecule agonists of the thyroid stimulating hormone receptor (TSHR) signaling pathway (AID 1224843; calls by dose curve; note: nearly all actives have a fitted effect of over 45% in size). The method, boiled down:
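Agonist activity read as cAMP rise via d2/cryptate HTRF competition, 1 h room-temperature detection, in HEK293 cells expressing TSHR. Fifteen-point titrations, each run in triplicate, with a 30 min room-temperature incubation beforehand.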

Records with an inconclusive call do not appear. The source made the active and inactive calls. Unless noted, calls come from the whole dose curve; as a rule, active = well fitted curve in the direction sought with a large enough effect in the repeat runs; inconclusive = weak or mixed curves; inactive = no such curve, though single readings can be large; an effect the other way counts as inactive or inconclusive.

Sequence of Nuclear receptor subfamily 1 group I member 3 (Homo sapiens) (Q14994 whole entry, looked up): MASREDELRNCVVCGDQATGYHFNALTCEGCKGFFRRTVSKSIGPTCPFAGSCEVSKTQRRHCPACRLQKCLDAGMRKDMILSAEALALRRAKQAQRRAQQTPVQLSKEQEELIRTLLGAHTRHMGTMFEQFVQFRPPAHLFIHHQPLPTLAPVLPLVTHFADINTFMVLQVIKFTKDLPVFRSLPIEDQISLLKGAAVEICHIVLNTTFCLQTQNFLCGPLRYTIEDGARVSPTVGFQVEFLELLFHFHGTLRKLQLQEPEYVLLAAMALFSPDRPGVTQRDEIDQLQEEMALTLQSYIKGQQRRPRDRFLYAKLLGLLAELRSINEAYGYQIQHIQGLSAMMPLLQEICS
Sequence of Luciferin 4-monooxygenase (Photinus pyralis) (P08659 whole entry, looked up): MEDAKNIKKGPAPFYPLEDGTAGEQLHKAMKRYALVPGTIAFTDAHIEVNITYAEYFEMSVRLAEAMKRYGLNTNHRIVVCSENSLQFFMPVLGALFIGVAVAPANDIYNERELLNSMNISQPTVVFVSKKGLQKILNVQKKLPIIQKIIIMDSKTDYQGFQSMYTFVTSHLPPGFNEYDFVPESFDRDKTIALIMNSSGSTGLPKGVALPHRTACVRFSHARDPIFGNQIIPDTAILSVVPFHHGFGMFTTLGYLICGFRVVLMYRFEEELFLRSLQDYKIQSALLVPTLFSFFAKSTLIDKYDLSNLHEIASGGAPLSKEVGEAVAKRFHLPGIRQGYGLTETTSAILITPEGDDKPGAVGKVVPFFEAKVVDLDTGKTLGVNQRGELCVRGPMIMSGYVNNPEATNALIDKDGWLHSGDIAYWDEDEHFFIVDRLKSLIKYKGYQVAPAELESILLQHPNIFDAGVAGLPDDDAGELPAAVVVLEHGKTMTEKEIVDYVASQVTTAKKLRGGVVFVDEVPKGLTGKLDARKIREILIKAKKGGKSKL
Sequence of Thyrotropin receptor (Homo sapiens) (P16473 whole entry, looked up): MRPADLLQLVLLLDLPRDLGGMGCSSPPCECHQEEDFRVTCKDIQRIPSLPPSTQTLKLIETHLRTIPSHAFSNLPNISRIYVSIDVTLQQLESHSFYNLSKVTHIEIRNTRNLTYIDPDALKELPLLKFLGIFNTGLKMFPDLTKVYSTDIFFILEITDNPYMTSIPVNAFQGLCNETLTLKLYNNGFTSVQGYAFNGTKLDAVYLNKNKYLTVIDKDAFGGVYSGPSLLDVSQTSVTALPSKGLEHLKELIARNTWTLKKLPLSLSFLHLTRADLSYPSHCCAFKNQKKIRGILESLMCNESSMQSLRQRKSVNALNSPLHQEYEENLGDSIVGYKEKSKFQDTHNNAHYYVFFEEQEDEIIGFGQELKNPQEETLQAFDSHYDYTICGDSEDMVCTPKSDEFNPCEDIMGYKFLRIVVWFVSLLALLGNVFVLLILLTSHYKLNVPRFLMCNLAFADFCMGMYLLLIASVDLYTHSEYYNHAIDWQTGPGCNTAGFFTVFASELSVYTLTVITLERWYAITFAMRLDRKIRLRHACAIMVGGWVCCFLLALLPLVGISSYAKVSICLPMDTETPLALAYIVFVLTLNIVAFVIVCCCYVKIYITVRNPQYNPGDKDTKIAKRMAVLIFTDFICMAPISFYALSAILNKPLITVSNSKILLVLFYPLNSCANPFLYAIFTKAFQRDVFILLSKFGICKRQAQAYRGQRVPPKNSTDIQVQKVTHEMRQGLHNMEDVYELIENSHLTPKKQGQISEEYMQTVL

In the case of `C/C=C/C=O`, the Potency entry in test [1], in [2], in test [3], in test [4] and in test [5] was “inactive” each time.

`IC(I)=C(I)I`: the Potency entry in test [1], in test [5] and in test [8] was “inactive” in each case. The Potency was 30.6 µM (active) in test [2]; 27.3 µM (active) in [3]; 12.2 µM (active) in test [4]; 24.3 µM (active) in test [6]; 21.7 µM (active) in test [7]; 11 µM (active) in test [9].

On to `O=C(O)CC(Cl)C(=O)O` (stereo not drawn), for which the Potency result in test [1], in [2], in test [3], in test [4], in [5] and in [6] was “inactive” throughout. The Potency result in test [7], in [8] and in [9] was “inactive” in each case.

As to `CCCCOC(=O)c1ccccc1C(=O)OCc1ccccc1`, the Potency result in test [1], in [2], in test [3], in [4], in test [6] and in [7] was “inactive” each time. Besides, the Potency entry in test [8] and in test [9] was “inactive” in each case. The Potency in [5] is 54.5 µM (active).

For `COC(C)(C)CCC[C@H](C)C/C=C/C(C)=C/C(=O)OC(C)C`, the Potency entry in [1], in [2], in [3], in test [4], in test [5] and in [6] was “inactive” in each case. Besides, the Potency result in [8], in test [10] and in test [9] was “inactive” each time.

As for `O=NN1CCNCC1`, the Potency entry in test [1], in [2], in test [3], in test [4], in test [5] and in test [6] was “inactive” in each case.

As to `Clc1ccc(C(OCCN2CCCCC2)c2ccccc2)cc1` (stereo not drawn), the Potency entry in test [1], in test [2], in test [3], in test [4], in [5] and in [6] was “inactive” throughout. Further, the Potency result in [8] and in test [10] was “inactive” throughout.

`COc1nn(CSP(=S)(OC)OC)c(=O)s1`: the Potency was 35.6 µM (active) in [1] and 54.5 µM (active) in [5]. Besides, the Potency result in test [2], in [3] and in [4] was “inactive” in each case.

Regarding `O=C(O)C(F)(F)C(F)(F)C(F)(F)C(F)(F)C(F)(F)C(F)(F)C(F)(F)C(F)(F)C(F)(F)F`, the Potency entry in test [1], in [2], in test [3], in test [4], in [5] and in [6] was “inactive” throughout. Further, the Potency result in [7] and in test [8] was “inactive” in each case. In addition, in test [9], the Potency is 13.8 µM (active).

As to `Clc1cccc2ccccc12`, the Potency entry in [1], in test [2], in test [3], in [4], in test [5] and in test [9] was “inactive” in each case.

As for `COC(=O)C(Cl)C(=O)OC`, the Potency entry in test [1], in [2], in [3], in test [4], in [5] and in test [6] was “inactive” throughout. For the same molecule, the Potency entry in test [10] and in test [9] was “inactive” each time.

With `O=S1(=O)OC(c2cc(Br)c(O)c(Br)c2)(c2cc(Br)c(O)c(Br)c2)c2ccccc21`, the Potency in test [1] is 10.3 µM (active); in test [2] it was 25 µM (active); in [3], 28.1 µM (active); in test [4], 25 µM (active); in test [6], 25 µM (active); in test [9], 6.34 µM (active). Besides, the Potency entry in test [5] was “inactive”.

As for `CC(=O)c1cc2c(cc1C)C(C)(C)C(C)CC2(C)C` (stereo not drawn), the Potency result in [1], in test [2], in [3], in test [4] and in test [10] was “inactive” throughout. Further, the Potency in test [5] was 24.3 µM (active); in test [9], 43.6 µM (active).

On to `CC(C)N(C(=O)COc1nnc(C(F)(F)F)s1)c1ccc(F)cc1`, for which the Potency result in test [1], in [2], in test [3], in [4], in [6] and in test [8] was “inactive” in each case. Also, the Potency result in test [10] and in test [9] was “inactive” in each case.

`O=C(O)COc1ccc(Cl)cc1`: the Potency entry in [1], in [2], in test [3], in test [4], in [5] and in test [8] was “inactive” throughout. Moreover, the Potency result in test [10] and in test [9] was “inactive” in each case.

As for `CC(=O)C(C)(C)C`, the Potency result in test [1], in test [2], in test [3], in test [4], in test [5] and in test [8] was “inactive” each time. The Potency entry in test [10] and in [9] was “inactive” each time.

For `NC(=O)C(Cl)(Cl)Cl`, the Potency entry in test [1], in test [2], in test [3], in [4], in test [5] and in [10] was “inactive” each time. In test [9], the Potency result is “inactive”.

Turning to `C=CCCl`, the Potency entry in test [1], in test [2], in [3], in test [4], in test [5] and in test [6] was “inactive” throughout. The Potency entry in [9] is “inactive”.

On to `CN(C)c1ccc(N(C)C)cc1`, for which the Potency in test [1] was 63.5 µM (active); in [5] it was 61.3 µM (active). For the same molecule, the Potency result in test [2], in [3], in [4] and in [9] was “inactive” throughout.

Turning to `CC(C)(CCl)C(=O)Cl`, the Potency entry in test [1], in [2], in test [3], in [4], in test [5] and in test [6] was “inactive” throughout. The Potency result in test [9] is “inactive”.

`Nc1nc(N)nc(N)n1`: the Potency entry in [1], in [2], in test [3], in [4], in test [5] and in test [10] was “inactive” throughout. In addition, the Potency entry in test [9] is “inactive”.

For the molecule `O=C(NC(=O)c1c(F)cccc1F)Nc1cc(Cl)c(Oc2ncc(C(F)(F)F)cc2Cl)c(Cl)c1`, the Potency entry in test [1], in [2], in test [3], in test [4], in [5] and in test [6] was “inactive” in each case. The Potency entry in test [9] was “inactive”.

Consider `CCOC(=O)COc1cc(-c2nn(C)c(OC(F)F)c2Cl)c(F)cc1Cl`, for which the Potency result in test [1], in test [2], in test [3], in test [4], in test [5] and in test [7] was “inactive” throughout. Moreover, the Potency entry in test [8] and in test [9] was “inactive” each time.

Take `O=C(CBr)Nc1ccc(Cl)cc1C(=O)c1ccccc1F`: the Potency entry in test [1], in test [2], in test [3], in test [4], in [8] and in test [10] was “inactive” throughout. Further, the Potency result in test [9] was “inactive”. For the same molecule, the Potency in [5] was 26.6 µM (active).

Take `C=C(C#N)CCC#N`: the Potency entry in test [1], in test [2], in test [3], in test [4], in test [5] and in test [8] was “inactive” each time. The Potency entry in test [9] is “inactive”.

Regarding `COC(=O)C(C)N(C(=O)Cc1ccccc1)c1c(C)cccc1C` (stereo not drawn), the Potency result in test [1], in [2], in test [3], in test [4], in test [6] and in [9] was “inactive” in each case. Also, in test [5], the Potency is 9.69 µM (active).

In the case of `O=C(O)C1(c2ccc3c(c2)OC[C@H](Cc2ccc(-c4ccccc4)cc2)[C@H]3O)CCCC1`, the Potency in test [1] is 71 µM (active); in test [9], 17.4 µM (active). Also, the Potency entry in test [2], in [3], in [4], in test [5] and in [8] was “inactive” throughout.

For the molecule `C[C@]12CC[C@H]3[C@@H](CCC4=CC(=O)CC[C@@H]43)[C@@H]1CC[C@@H]2OC(=O)CCC1CCCCC1`, the Potency result in test [1], in test [2], in test [3], in test [4], in test [5] and in test [6] was “inactive” throughout. Further, in test [9], the Potency result was “inactive”.

For the molecule `CC1(C)CCC(Cc2ccc(Cl)cc2)C1(O)Cn1cncn1` (stereo not drawn), the Potency entry in test [1], in [2], in test [3], in [4], in [5] and in test [8] was “inactive” throughout. In addition, the Potency in test [7] was 38.6 µM (active).
